Among all 39,000 compounds or so, about 3,300 (8.5%) were called active. The entries come from a sample that favours actives as a whole.

For this experiment, the system named is HepG2. Kind of experiment: cytotoxicity call (relative viability < 0.9). Conditions: 10 µM.
As for `Cc1noc(C)c1NC(=O)Nc1cccc2c1O[C@@H](CN(C)S(=O)(=O)c1cn(C)cn1)[C@@H](C)CN([C@H](C)CO)C2=O`, the cytotoxicity call was “inactive”.
To `O=C(C[C@@H]1C=C[C@@H](NC(=O)c2cnccn2)[C@H](CO)O1)NCc1ccccc1F` belongs “inactive”.
To `COc1ccc(NC(=O)N(C)C[C@@H]2OCCCC[C@@H](C)Oc3ccc(NC(=O)Nc4c(C)noc4C)cc3C(=O)N([C@@H](C)CO)C[C@H]2C)cc1` belongs “inactive”; to `C[C@H](CO)N1C[C@H](C)[C@H](CN(C)Cc2ccc(-c3ccccc3)cc2)Oc2ccc(NC(=O)CCCCCC(=O)Nc3ccccc3N)cc2C1=O`, “active”.
To `COCCOC(=O)N1C(=O)[C@@]2(c3cc(C#CC4(O)CCCCCC4)ccc31)[C@H](c1ccccc1OCCO)N1[C@H](c3ccccc3)[C@H](c3ccccc3)OC(=O)[C@H]1[C@@H]2C(=O)N1CCc2cc(OC)c(OC)cc2C1` belongs “inactive”.
As to `C[C@H]1CCCCO[C@H](CN(C)Cc2ccc(Cl)c(Cl)c2)[C@@H](C)CN([C@@H](C)CO)C(=O)c2cc(NC(=O)NC3CCCCC3)ccc2O1`, the cytotoxicity call is “inactive”.
On to `C[C@H]1CN([C@@H](C)CO)S(=O)(=O)c2ccc(C#CC3CC3)cc2O[C@@H]1CN(C)Cc1ccccc1F`, for which the cytotoxicity call is “inactive”.
To `O=C(C[C@H]1CC[C@H](NC(=O)c2ccc(F)cc2)[C@H](CO)O1)NCc1ccncn1` belongs “inactive”; to `C[C@@H]1CCCCO[C@H](CN(C)Cc2ccc(C(F)(F)F)cc2)[C@@H](C)CN([C@@H](C)CO)C(=O)c2cc(NC(=O)Nc3ccccc3)ccc2O1`, “active”.
In the case of `C[C@@H]1CN([C@@H](C)CO)C(=O)c2c(c3ccccc3n2C)-c2ccccc2CO[C@H]1CN(C)C(=O)c1cc(Cl)cc(Cl)c1`, the cytotoxicity call is “inactive”.
For the molecule `C[C@@H]1CN([C@H](C)CO)C(=O)c2cc(NC(=O)Nc3ccc(F)cc3)ccc2O[C@@H](C)CCCCO[C@H]1CN(C)S(=O)(=O)c1ccccc1`, the cytotoxicity call was “inactive”.
On to `c1ncc(CC2CCNCC2)[nH]1`, for which the cytotoxicity call was “inactive”.
Then `Cc1noc(C)c1S(=O)(=O)N(C)C[C@H]1OCCCC[C@H](C)Oc2ccc(NC(=O)Nc3ccc(C(F)(F)F)cc3)cc2C(=O)N([C@H](C)CO)C[C@H]1C`, with “inactive”; and `C[C@@H]1CN([C@H](C)CO)C(=O)c2cc(C#CC3CCCC3)cnc2O[C@H]1CN(C)S(=O)(=O)c1cccc(F)c1`, with “inactive”; and `COc1cccc(NC(=O)N(C)C[C@H]2Oc3cc(C#Cc4ccncc4)ccc3S(=O)(=O)N([C@H](C)CO)C[C@H]2C)c1`, with “active”.
Then `C[C@H](CO)N1C[C@H](C)[C@H](CN(C)C(=O)Nc2ccc(C(F)(F)F)cc2)Oc2ccc(NC(=O)Nc3ccc(C(F)(F)F)cc3)cc2CC1=O`, with “active”; and `C[C@H](CO)N1C[C@H](C)[C@@H](CN(C)Cc2ccc(C(F)(F)F)cc2)Oc2ccc(NC(=O)CCCCCC(=O)Nc3ccccc3N)cc2CC1=O`, with “inactive”; and `COc1ccc2c3c([nH]c2c1)[C@H](CO)N(C[C@]13CCN(CC1)C(=O)c1ccccc1F)C(=O)Nc1ccccc1F`, with “inactive”.
For the molecule `CCc1nc2ccc(C(=O)Nc3cc(-c4ccccc4)ccc3OC)cn2c1N(CCN(C)C)CC1CC1`, the cytotoxicity call is “active”.
Then `c1ccc(CNc2ccc3c(ccc4c5ccccc5[nH]c34)n2)cc1`, with “active”.
Then `COc1ccc(NC(=O)N(C)C[C@@H]2Oc3ccc(NS(=O)(=O)c4cn(C)cn4)cc3C(=O)N([C@H](C)CO)C[C@H]2C)cc1`, with “inactive”; and `NC(=O)c1ccc2nc(-c3ccc(C4(N)CCC4)cc3)c(-c3ccccc3)n2n1`, with “inactive”; and `COc1ccc(S(=O)(=O)Nc2ccc3c(c2)C(=O)N([C@H](C)CO)C[C@H](C)[C@@H](CN(C)C(=O)c2ccccc2)OCCCC[C@@H](C)O3)cc1`, with “inactive”.
Take `C[C@H](CO)N1C[C@H](C)[C@H](CN(C)S(=O)(=O)c2ccc(Cl)cc2)Oc2c(NC(=O)Nc3ccc(C(F)(F)F)cc3)cccc2C1=O`: the cytotoxicity call is “inactive”.
Then `O=C(C[C@H]1CC[C@H]2[C@@H](COC[C@@H](O)CN2S(=O)(=O)c2cccc(F)c2)O1)NCc1ccncn1`, with “inactive”; and `COC(=O)c1cn(-c2cccc(N)c2)nn1`, with “inactive”; and `C[C@H]1CN([C@@H](C)CO)C(=O)Cc2cc(NC(=O)Nc3ccc(Cl)c(Cl)c3)ccc2O[C@H]1CN(C)S(=O)(=O)c1ccc(Oc2ccccc2)cc1`, with “inactive”.
For `C[C@H](CO)N1C[C@H](C)[C@H](CN(C)Cc2ccc(C(F)(F)F)cc2)OCCCC[C@H](C)Oc2ccc(NC(=O)Nc3ccc(F)cc3)cc2C1=O`, the cytotoxicity call is “active”.
To `COc1ccc(NC(=O)Nc2ccc3c(c2)C(=O)N([C@H](C)CO)C[C@H](C)[C@H](CN(C)Cc2ccc4c(c2)OCO4)OCCCC[C@H](C)O3)cc1` belongs “active”; to `O=C(/C=C/c1ccc(O)c(O)c1)O[C@@H]1[C@H](O)C[C@@](O)(C(=O)O)C[C@H]1OC(=O)/C=C/c1ccc(O)c(O)c1`, “inactive”; to `O=C(C[C@@H]1CC[C@@H]2[C@H](COC[C@@H](O)CN2C(=O)c2ccccc2)O1)NCCCN1CCOCC1`, “inactive”.
Then `C[C@H]1CN([C@@H](C)CO)C(=O)Cc2cc(NC(=O)Nc3ccc(F)cc3)ccc2O[C@@H]1CN(C)Cc1ccc(C(=O)Nc2ccccc2N)cc1`, with “inactive”; and `COCCc1ccc(OCC(O)CNC(C)C)cc1.O=C(O)C(O)C(O)C(=O)O` (configuration not stated), with “inactive”.
To `Cc1cccc(-c2nc3ccccc3n2CCC(C)C)c1` belongs “inactive”; to `COc1ccc(S(=O)(=O)N(C)C[C@@H]2OCc3cnnn3CCCC(=O)N([C@H](C)CO)C[C@@H]2C)cc1`, “inactive”; to `O=C(C[C@H]1C[C@H]2c3cc(NC(=O)c4ccc5c(c4)OCO5)ccc3O[C@H]2[C@H](CO)O1)NCc1cccnc1`, “inactive”.
Consider `COc1ccccc1S(=O)(=O)N1C[C@@H](O)COC[C@@H]2O[C@H](CC(=O)O)CC[C@H]21`, for which the cytotoxicity call is “inactive”.
To `C[C@@H]1CN([C@@H](C)CO)C(=O)c2cc(NC(=O)Nc3ccc(F)cc3)ccc2O[C@@H](C)CCCCO[C@@H]1CN(C)Cc1ccc2c(c1)OCO2` belongs “active”.
To `COc1ccc(CN(C)C[C@@H]2OCCCC[C@@H](C)Oc3ccc(NC(=O)Nc4ccc5c(c4)OCO5)cc3C(=O)N([C@@H](C)CO)C[C@H]2C)cc1` belongs “active”.
Then `S=C1NCN(CCc2ccccc2)CN1`, with “inactive”; and `C[C@H](CO)N1C[C@H](C)[C@H](CN(C)S(=O)(=O)c2ccccc2)Oc2c(NS(=O)(=O)c3cccs3)cccc2C1=O`, with “inactive”.
As to `COc1ccc(CN(C)C[C@H]2OCCCC[C@@H](C)Oc3ccc(NS(=O)(=O)c4ccc(C)cc4)cc3C(=O)N([C@@H](C)CO)C[C@@H]2C)cc1`, the cytotoxicity call was “inactive”.
Then `C[C@H]1CN([C@@H](C)CO)C(=O)c2cc(NS(=O)(=O)c3ccc(F)cc3)ccc2O[C@H]1CN(C)Cc1ccc(Cl)c(Cl)c1`, with “inactive”; and `C[C@@H]1CN([C@@H](C)CO)C(=O)Cc2cc(NC(=O)Cc3ccccc3)ccc2O[C@H]1CN(C)S(=O)(=O)c1cccs1`, with “inactive”.
As for `CN(C)CCNC(=O)[C@H]1CN(Cc2cnn(C)c2)Cc2ccnn2C1`, the cytotoxicity call was “inactive”.
For the molecule `COCC(=O)N(C)C[C@H]1Oc2cc(-c3ccc(C#N)cc3)ccc2S(=O)(=O)N([C@H](C)CO)C[C@H]1C`, the cytotoxicity call is “inactive”.
To `Cc1noc(C)c1NC(=O)N(C)C[C@H]1Oc2ccc(NS(=O)(=O)c3ccccc3)cc2C(=O)N([C@H](C)CO)C[C@H]1C` belongs “inactive”; to `C[C@@H]1CN([C@H](C)CO)C(=O)c2cccc(NC(=O)C3CCOCC3)c2O[C@@H]1CN(C)Cc1ccncc1`, “inactive”; to `C[C@@H]1CCCCO[C@@H](CN(C)Cc2ccc(C(=O)O)cc2)[C@H](C)CN([C@H](C)CO)C(=O)c2cc(NC(=O)Nc3ccc4c(c3)OCO4)ccc2O1`, “inactive”.
Consider `C[C@H](CO)N1C[C@H](C)[C@H](CN(C)S(=O)(=O)c2cn(C)cn2)Oc2ccc(NC(=O)C3CCCCC3)cc2C1=O`, for which the cytotoxicity call was “inactive”.
To `Cc1ccc(S(=O)(=O)Nc2ccc3c(c2)C(=O)N([C@@H](C)CO)C[C@H](C)[C@H](CN(C)C(=O)C2CCCCC2)OCCCC[C@@H](C)O3)cc1` belongs “inactive”; to `COc1ccc(S(=O)(=O)Nc2ccc3c(c2)C(=O)N([C@H](C)CO)C[C@@H](C)[C@H](CN(C)CC2CCCCC2)OCCCC[C@@H](C)O3)cc1`, “inactive”; to `CC(C)(C)[S@@](=O)N1Cc2cc(C(=O)NCc3ccc4c(c3)OCO4)nc(-c3cccc(-c4ccncc4)c3)c2[C@H]1CCO`, “inactive”.
Then `C[C@H](CO)N1C[C@H](C)[C@H](CN(C)Cc2ccc(C(=O)Nc3ccccc3N)cc2)Oc2ccc(NS(=O)(=O)c3ccc(Cl)cc3)cc2C1=O`, with “inactive”.
As for `C[C@@H]1CCCCO[C@H](CN(C)C(=O)C2CCCCC2)[C@@H](C)CN([C@H](C)CO)C(=O)c2cc(NC(=O)Nc3ccc(C(F)(F)F)cc3)ccc2O1`, the cytotoxicity call was “inactive”.
To `C[C@@H]1CN([C@@H](C)CO)C(=O)Cc2cc(NC(=O)Nc3cccc4ccccc34)ccc2O[C@@H]1CN(C)S(=O)(=O)c1cccs1` belongs “active”; to `C[C@@H]1CN([C@H](C)CO)C(=O)c2cc(NC(=O)Nc3ccc(C(F)(F)F)cc3)ccc2O[C@@H](C)CCCCO[C@@H]1CN(C)S(=O)(=O)c1cn(C)cn1`, “inactive”; to `C[C@@H]1CCCCO[C@H](CN(C)C(=O)Nc2cccc3ccccc23)[C@H](C)CN([C@@H](C)CO)C(=O)c2cc(NC(=O)Nc3ccc(C(F)(F)F)cc3)ccc2O1`, “active”.
Then `C=CC1=C(C(=O)O)N2C(=O)C(NC(=O)C(=NOCC(=O)O)c3csc(N)n3)C2SC1` (configuration not stated), with “active”; and `C[C@@H]1CN([C@@H](C)CO)C(=O)c2cc(NC(=O)C3CCCCC3)ccc2O[C@@H]1CN(C)Cc1ccc(Oc2ccccc2)cc1`, with “inactive”; and `COc1cc(C(=O)OCCN2CCCN(CCOC(=O)c3cc(OC)c(OC)c(OC)c3)CC2)cc(OC)c1OC`, with “inactive”.
To `C[C@@H](O)CC1=C[C@H]([C@@H](C)O)OC1=O` belongs “inactive”.

The values above are taken from the antibiotic and cytotoxicity screens of Wong et al. (2023).
